# Laboratory results: PubChem BioAssay (NCATS)
# Results filed as inconclusive are left out. Where a call stands in place of a potency, no number is given. The source made the active and inactive calls. Calls come from the whole dose curve; as a rule, active = well fitted curve in the direction sought with a large enough effect; inconclusive = small, poorly fitted or top-dose-only effect, or another doubt; inactive = no such curve, though single readings can be large; an effect the other way counts as inactive or inconclusive.
# Assays:
# [1] = qHTS of pediatric cancer cell lines to identify multiple opportunities for drug repurposing: Primary screen for SJ-GBM2 cells (AID 1347091); note: potency is the fitted concentration of half-maximal effect
# Outline: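 Cell viability, CellTiter-Glo luminescence; 500-1,000 cells/well, 8- or 11-point titration, 48 h compound exposure at 37 degrees C, 5% CO2. Controls: DMSO neutral, bortezomib 2.3 µM final as positive.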
# [2] = qHTS of pediatric cancer cell lines to identify multiple opportunities for drug repurposing: Primary screen for U-2 OS cells (AID 1347096); note: nearly all actives have a fitted effect of over 50% in size; note: potency is the fitted concentration of half-maximal effect
# Outline: (§1)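 Cells (500-1,000/well) rested 5 h, then received compounds for 48 h; metabolically active cells were measured by CellTiter-Glo luminescence. Final concentrations spanned up to 46 µM (MIPE, 11-point) or 0.59 nM-46 µM (NPC, 8-point) in primary screens, 11-point in follow-ups.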
# [3] = qHTS of pediatric cancer cell lines to identify multiple opportunities for drug repurposing: Primary screen for NB1643 cells (AID 1347099); note: nearly all actives have a fitted effect of over 50% in size; note: potency is the fitted concentration of half-maximal effect
# Outline: (§2)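 Quantitative HTS format: each compound titrated (MIPE 11 points from 0.78 nM, NPC 8 points from 0.59 nM) onto cells plated 5 hours earlier. After 48 h at 37 degrees C, CellTiter-Glo luminescence was recorded.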
# [4] = qHTS of pediatric cancer cell lines to identify multiple opportunities for drug repurposing: Primary screen for Rh18 cells (AID 1347102); note: nearly all actives have a fitted effect of over 65% in size; note: potency is the fitted concentration of half-maximal effect
# Outline: as §1
# [5] = qHTS of pediatric cancer cell lines to identify multiple opportunities for drug repurposing: Primary screen for control Hh wild type fibroblast cells (AID 1347106);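 note: series mostly up to about 46 µM; a drop in luminescence marks cytotoxicity and a rise apparent proliferation; nearly all actives have a fitted effect of over 55% in size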
# Outline: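 Cells (500-1,000/well) in growth media were settled 5 h at 37 degrees C, then given compounds for 48 h. Viability was read as CellTiter-Glo luminescence. Primary runs used MIPE at 11 points (0.78 nM-46 µM) and NPC at 8 points (0.59 nM-46 µM); follow-ups used 11 points.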
# [6] = qHTS of pediatric cancer cell lines to identify multiple opportunities for drug repurposing: Primary screen for Rh41 cells (AID 1347108); note: nearly all actives have a fitted effect of over 70% in size; note: potency is the fitted concentration of half-maximal effect
# Outline: as §2
# [7] = qHTS of pediatric cancer cell lines to identify multiple opportunities for drug repurposing: Primary screen for SK-N-SH cells (AID 1347098); note: nearly all actives have a fitted effect of over 65% in size; note: potency is the fitted concentration of half-maximal effect
# Outline: as §1
# [8] = qHTS of pediatric cancer cell lines to identify multiple opportunities for drug repurposing: Primary screen for OHS-50 cells (AID 1347103); note: nearly all actives have a fitted effect of over 40% in size; note: potency is the fitted concentration of half-maximal effect
# Outline: as §1
# [9] = qHTS of pediatric cancer cell lines to identify multiple opportunities for drug repurposing: Primary screen for MG 63 (6-TG R) cells (AID 1347105); note: nearly all actives have a fitted effect of over 50% in size; note: potency is the fitted concentration of half-maximal effect
# Outline: as §2
# [10] = qHTS of pediatric cancer cell lines to identify multiple opportunities for drug repurposing: Primary screen for Rh30 cells (AID 1347107); note: series mostly up to about 46 µM; nearly all actives have a fitted effect of over 75% in size
# Outline: as §1
# [11] = qHTS of pediatric cancer cell lines to identify multiple opportunities for drug repurposing: Confirmatory screen for A673 cells (AID 1347110);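 note: cells exposed to compound for 48 h before the viability read; nearly all actives have a fitted effect of over 65% in size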
# Outline: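 Concentration-response curves came straight from titrations: 11 points (0.78 nM to 46 µM) for MIPE and several concentrations (0.59 nM to 46 µM) for NPC in primary, 11 points in follow-up. Readout: ATP luminescence at 48 h.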
# [12] = qHTS of pediatric cancer cell lines to identify multiple opportunities for drug repurposing: Primary screen for NB-EBc1 cells (AID 1347095); note: potency is the fitted concentration of half-maximal effect
# Outline: as §2
# [13] = qHTS of pediatric cancer cell lines to identify multiple opportunities for drug repurposing: Primary screen for LAN-5 cells (AID 1347100); note: potency is the fitted concentration of half-maximal effect
# Outline: as §1
# [14] = qHTS of pediatric cancer cell lines to identify multiple opportunities for drug repurposing: Primary screen for Saos-2 cells (AID 1347097); note: nearly all actives have a fitted effect of over 40% in size; note: potency is the fitted concentration of half-maximal effect
# Outline: as §2
# [15] = qHTS of pediatric cancer cell lines to identify multiple opportunities for drug repurposing: Primary screen for RD cells (AID 1347104); note: nearly all actives have a fitted effect of over 55% in size; note: potency is the fitted concentration of half-maximal effect
# Outline: as §2
# [16] = qHTS of pediatric cancer cell lines to identify multiple opportunities for drug repurposing: Primary screen for SK-N-MC cells (AID 1347093); note: potency is the fitted concentration of half-maximal effect
# Outline: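 Metabolically active cells were quantified by ATP-dependent luminescence (CellTiter-Glo, 15 min at room temperature) following 48 h treatment. Cells had been plated at 500-1,000 per well and settled for 5 h beforehand.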
# [17] = qHTS of pediatric cancer cell lines to identify multiple opportunities for drug repurposing: Primary screen for BT-12 cells (AID 1347101); note: nearly all actives have a fitted effect of over 25% in size; note: potency is the fitted concentration of half-maximal effect
# Outline: as §1
# [18] = qHTS of pediatric cancer cell lines to identify multiple opportunities for drug repurposing: Primary screen for BT-37 cells (AID 1347094); note: potency is the fitted concentration of half-maximal effect
# Outline: as §2
# [19] = qHTS of pediatric cancer cell lines to identify multiple opportunities for drug repurposing: Primary screen for A673 cells (AID 1347092); note: potency is the fitted concentration of half-maximal effect; nearly all actives have a fitted effect of over 45% in size
# Outline: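 48 h compound exposure, A673, 500-1,000 cells/well, 37 degrees C/5% CO2. MIPE: 11-point, 0.78 nM-46 µM; NPC: 8-point, 0.59 nM-46 µM (final). Readout CellTiter-Glo luminescence after 15 min RT.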
SMILES,Potency [1],Potency [2],Potency [3],Potency [4],Potency [5],Potency [6],Potency [7],Potency [8],Potency [9],Potency [10],Potency [11],Potency [12],Potency [13],Potency [14],Potency [15],Potency [16],Potency [17],Potency [18],Potency [19]
COc1ccc([C@@H]2Sc3ccccc3NC(=O)[C@@H]2O)cc1,7.5 µM (active),inactive,inactive,inactive,inactive,inactive,–,–,–,–,–,–,–,–,–,–,–,–,–
CCCC(=O)O[C@]1(C(=O)CCl)[C@@H](C)C[C@H]2[C@@H]3CCC4=CC(=O)C=C[C@]4(C)[C@@]3(F)C(=O)C[C@@]21C,–,inactive,inactive,inactive,inactive,–,inactive,13.8 µM (active),inactive,inactive,inactive,–,–,–,–,–,–,–,–
C=CCNc1nc(NCC=C)nc(N2CCN(C(c3ccc(F)cc3)c3ccc(F)cc3)CC2)n1,inactive,inactive,inactive,–,inactive,–,inactive,–,inactive,inactive,–,inactive,inactive,–,–,–,–,–,–
O=C(CCC1CCN(Cc2ccccc2)CC1)c1ccc2c(c1)NCCCC2,–,inactive,inactive,inactive,inactive,inactive,30.7 µM (active),–,inactive,inactive,–,inactive,inactive,inactive,–,–,–,–,–
CCOC(=O)N1CCC(n2c(=O)[nH]c3cc(Cl)ccc32)CC1,inactive,–,inactive,inactive,inactive,inactive,inactive,–,inactive,–,–,–,inactive,inactive,inactive,–,–,–,–
CCOC(=O)N1CCC(Nc2ccc(Cl)cc2N)CC1,inactive,inactive,8.41 µM (active),–,inactive,–,19.4 µM (active),–,inactive,inactive,–,6.68 µM (active),2.66 µM (active),–,inactive,10.6 µM (active),4.9 µM (active),–,–
C[C@H](N)C(=O)N[C@@H](C)C(=O)NC1[C@H]2CN(c3nc4c(cc3F)c(=O)c(C(=O)O)cn4-c3ccc(F)cc3F)C[C@@H]12 (stereo partly specified),inactive,inactive,–,inactive,inactive,inactive,–,inactive,–,inactive,–,inactive,–,inactive,inactive,–,–,–,–
CCC[C@H](N[C@@H](C)C(=O)N1[C@H](C(=O)O)C[C@@H]2CCCC[C@@H]21)C(=O)OCC,inactive,inactive,inactive,inactive,–,inactive,–,–,inactive,inactive,–,inactive,inactive,inactive,inactive,–,inactive,inactive,–
O=C(Nc1ccc(Cl)cc1)Nc1ccc(Cl)c(Cl)c1,11.9 µM (active),–,–,–,inactive,–,12.2 µM (active),24.6 µM (active),–,–,–,23.7 µM (active),–,–,23.7 µM (active),18.8 µM (active),–,–,–
O=c1[nH]sc2cc(Cl)ccc12,–,–,0.168 µM (active),–,inactive,–,0.217 µM (active),13.8 µM (active),–,–,–,0.001 µM (active),0.001 µM (active),–,inactive,0.001 µM (active),–,–,0.001 µM (active)
CCCCCCCCCCCCCCCC[n+]1ccccc1,–,21.1 µM (active),inactive,7.5 µM (active),–,11.9 µM (active),7.7 µM (active),2.46 µM (active),–,–,–,18.8 µM (active),13.3 µM (active),15 µM (active),13.3 µM (active),5.31 µM (active),6.92 µM (active),15.5 µM (active),1.68 µM (active)
OC1(c2ccc(Cl)c(C(F)(F)F)c2)CCN(CCCC(c2ccc(F)cc2)c2ccc(F)cc2)CC1,–,21.1 µM (active),–,23.7 µM (active),–,16.8 µM (active),24.4 µM (active),3.89 µM (active),13.3 µM (active),–,–,–,–,11.9 µM (active),21.1 µM (active),–,21.9 µM (active),11 µM (active),10.6 µM (active)
